Bioassay records deposited in PubChem by National Center for Advancing Translational Sciences (NCATS).
Nrf2 block: Nrf2 qHTS screen for inhibitors; AID 504444, 2011; A549 ARE-Fluc reporter, luciferase luminescence, 18-24 h; 360,000 tested, 2.1% active; Potency, µM (titrated, usually from 46 µM), inactives show top-dose activity change, negative = inhibition, actives largely listed as inhibitors; note: potency is the fitted concentration of half-maximal effect; % is set by controls: 0 for no effect and ±100 for the full control effect; nearly all actives have a fitted effect of over 60% in size
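Cells were seeded and rested 2 h, then exposed to compounds for 18-24 h. CellTiter-Fluor was read first as a viability measure. BugLite was added 15 min before the final luminescent read of ARE-luciferase activity in A549 cells.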
TCR activator: Activators of T cell receptors: qHTS campaign; primary human leukocytes, anti-CD3, IL-2 HTRF, 48 h; AID 504894, 2011; 330,000 tested, under 10 active; Potency, µM (highest dose often 9.22 µM), inactives show at the top dose activation of IL-2 secretion, actives largely listed as activators; note: % of control where 0% means no effect
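Primary human leukocytes incubated 48 hr with anti-CD3 beads plus compound, without co-stimulation. Secreted IL-2 measured by HTRF (europium cryptate/d2 anti-IL-2 pair, 320 nm excitation, 665 nm emission).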
CCT chaperon mod: High-Throughput Screening for Modulators of Cytosolic Chaperonin Activity. purified chaperonin ATPase assay, HTRF ADP detection, 30 min. activity change, % (no concentration beside the values), hits read low. 360,000 tested, 0.3% active. AID 651819, 2012; in the data active = activity change below about -30%; note: % is set by controls: 0 for no effect and ±100 for the full control effect
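ATPase activity: ADP formed was measured by HTRF Transcreener (665/615 nm ratio) after 30 min at 37 deg C with 10 uM ATP. Compounds screened at one 76 uM concentration against 40 or 20 nM TRiC in Tris pH 7.4/KCl/MgCl2/DTT buffer.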
AT treatment: qHTS Assay for Identifying a Potential Treatment of Ataxia-Telangiectasia | F2112 A-T fibroblasts, KAP-1 phosphorylation AlphaLISA; neocarzinostatin DNA damage 30 min before lysis | Potency, µM (doses to about 57.5 µM), for the others: at the top dose activation, usual class: activators | 320,000 tested, 0.19% active; note: potency is the fitted concentration of half-maximal effect; % of control where 0% means no effect; nearly all actives have a fitted effect of over 45% in size
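hTERT-immortalized A-T patient fibroblasts (F2112), 500 cells/well in OPTI-MEM, 1% FBS, got compounds for 60 min, then NCS for 30 min at 37C. Lysates were then assayed for phospho-KAP-1 by AlphaLISA (anti-pKAP1 donor, anti-KAP1 acceptor beads), 6 hr at 25C.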
Nrf2 activator: qHTS of Nrf2 Activators; AREc32 ARE-luciferase reporter (MCF7-derived line), luminescence, 24 h; Potency, µM (doses to about 46.1 µM), for the others: at the highest dose activation, usual class: activators; 410,000 tested, 0.31% active; AID 624171, 2012; note: potency is the fitted concentration of half-maximal effect; % of control where 0% means no effect; nearly all actives have a fitted effect of over 65% in size
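AREc32_Fluc, 1000 cells/well, OPTI-MEM + 5% FBS, o/n 37 deg C 5% CO2; 23 nL cpd by pin tool, 24 hr; Steady-Glo 30 min RT, luminescence.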
A549 tox: Nrf2 qHTS screen for inhibitors: counterscreen for cytotoxicity; Potency, µM (doses to about 46 µM), for inactives: top-dose activity change, negative = cytotoxicity, actives largely listed as inhibitors; 390,000 tested, 0.16% active; A549 ARE-Fluc cells, CellTiter-Fluor viability, 18-24 h; note: potency is the fitted concentration of half-maximal effect; % is set by controls: 0 for no effect and ±100 for the full control effect
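A549 ARE-Fluc cells in 5% FBS OPTI-MEM, 5000 cells/well, rested 2 h then exposed to compounds in concentration-response for 18-24 h at 37 °C. Viability by CellTiter-Fluor fluorescence (Ex 405/Em 525) after 30 min; luciferase luminescence (BugLite, 15 min, RT) read afterwards.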
* marks the source's active call; other numbers are inactive results; u = inconclusive; x = no result shown; [ ] = dose if it differs, or a comment. Compounds with a hit are over-represented: about 2.6% of the library has one in this group of screens. Unless noted, calls come from the whole dose curve; as a rule, active = well fitted curve in the direction sought with a large enough effect; inconclusive = small, poorly fitted or top-dose-only effect, or another doubt; inactive = no such curve, though single readings can be large; an effect the other way counts as inactive or inconclusive.

SMILES	Nrf2 block	TCR activator	CCT chaperon mod	AT treatment	Nrf2 activator	A549 tox
CCCCN(Cc1cc2ccccc2[nH]c1=O)C(=O)c1cccc(Cl)c1	-11.6%	x	x	x	1.0%	-14.0%
COc1ccc(NC(=O)CCSc2ccc(C)cc2)cc1S(=O)(=O)Nc1ccccc1Cl	23.1µM*	-0.8%[46.1 µM]	-2.3	0.9%	0.3%	2.0%
Nc1nc2sc3c(c2cc1C(=O)NCC(=O)O)CCCC3	8.2µM*	1.3%	1.7	22.7%	-1.3%	3.5%
COC(=O)C1CCN(C2CN(C3CCCCC3)S(=O)(=O)C2)CC1 (stereo not given)	x	x	-6.1	x	-0.9%	x
O=c1c2ccccc2nc(SCc2nnc(-c3ccccc3Br)o2)n1-c1ccccc1	10.3µM*	-2.1%[46.1 µM]	-2.3	-0.7%	-0.6%	-22.6%
CC(C)C1Cc2c(sc3[nH]c(=S)n(Cc4ccccc4)c(=O)c23)CO1 (stereo not given)	16.4µM*	-4.6%	-2.8	-0.7%	-1.0%	u
NC(=O)CSc1nnc(-c2cc3ccccc3o2)n1Cc1ccccc1	x	28.8%	-61.9*	-2.8%	-0.6%	-9.0%
Nn1c(SCC(=O)N2CCCC2)nnc1C1CCCCC1	x	x	-1.7	x	-1.4%	x
COc1ccc(Nc2cc(O)c3ncccc3c2)cc1	x	x	x	-9.0%	x	x
COc1ccc(C2=Nc3ccccc3NC(c3cccs3)=N2)cc1	-4.8%	x	x	x	0.5%	15.4%
O=C(NC(=S)NCc1ccc(Cl)cc1Cl)c1ccco1	-16.4%	-6.1%	2.6	31.0%	5.0%	4.4%
O=C(Cc1ccc2c(c1)OCCO2)c1c(O)cc(O)cc1O	19.3%	6.9%	-3.3	6.5%	6.1%	-7.5%
COc1ccc(OC)c(CC(=O)Nc2cc(S(=O)(=O)N3CCCCC3)ccc2C)c1	20.6µM*	0.2%	-0.3	18.1%	0.5%	-17.1%
Oc1c(Cl)cc(CN2CCOCC2)c2cccnc12	u	-20.0%	1.5	2.2%	8.3%	u
CSc1nsc(SC)c1C(=O)NC(=O)Nc1cccnc1	-27.3%	-8.9%	-42.4*	-5.5%	1.8%	-10.5%
Cc1cccc(Cc2c(C)nc3c(C(=O)NCc4ccco4)cnn3c2C)c1	23.1µM*	1.6%	1.2	-0.7%	14.8%	u
CCCc1c(C(=O)OCC)sc(N)c1C#N	u	-5.6%	0.4	4.7%	-0.1%	5.5%
Cn1c(=O)n(C)c2cc(NS(=O)(=O)c3ccc(F)cc3)c(NCc3ccccc3)cc21	u	x	x	x	12.6µM*	2.5%
Cn1c(=O)c2cc(NC(=S)NC3CCCCC3)ccc2n1Cc1ccc(Cl)cc1	x	x	0.1	x	-0.6%	x
O=Cc1ccccc1-c1cn(CN2C(=O)c3ccccc3C2=O)nn1	1.5%	1.4%	-1.6	-12.0%	5.1%	-2.6%
COc1cccc(CNn2c(-c3cccc(C)c3)nc3ccccc3c2=O)c1	-15.6%	2.8%	-0.7	7.2%	-0.7%	-1.6%
O=S1(=O)N=C(Oc2ccc3ccccc3c2)c2ccccc21	0.7%	x	x	x	x	-5.8%
COc1cccc(N=Nc2ccc3cccnc3c2O)c1	-23.6%	-4.5%	-1.3	-22.8%	-1.3%	-19.0%
CC(C)(C)NC(=O)C(c1ccncc1)N(CC1CCCO1)C(=O)Cn1nnc(-c2ccc(F)cc2)n1 (stereo not given)	-0.6%	1.4%	0.0	-1.3%	-0.6%	1.3%
Cc1sc2ncnc(N3CCN(c4ncccn4)CC3)c2c1C	14.6µM*	3.0%	-7.2	5.1%	-0.7%	-12.2%
CC(C)(C)NC(=O)C(c1ccncc1)N(Cc1cccs1)C(=O)Cn1nnc(-c2ccc(F)cc2)n1 (stereo not given)	9.2µM*	-7.0%[46.1 µM]	-0.6	0.6%	0.6%	-15.1%
